Experimental data: the supplement of paper PMC6555819

What was measured:
Experiment in all cases: PBM binding z-score (relative to random genomic background probes); higher = stronger binding; sequences stand for … in GC…GCGATTGACAGCGTAGAATGAAGG
[1] = tested on: PPARg:RXRa DBDmut IVT, anti-RXR (DBD mutation: RXRa K156A/R161A, NR concentration 270 nM, RXRa partner concentration 90 nM)
Method in brief: (§1)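 Scanned fluorescence from custom Agilent 4×180K protein-binding microarrays was regression-normalized. Binding z-scores use random background probes as reference. Ligand-free nuclear receptor dimers were incubated on the arrays for 1 h and detected with antibodies against each partner (one per run).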

[2] = tested on: PPARg:RXRa IVT, anti-PPARg (NR concentration 270 nM, RXRa partner concentration 90 nM)
Method in brief: as §1

[3] = tested on: PPARg DBDmut:RXRa IVT, anti-PPARg (DBD mutation: PPARg1 K132A/R137A, NR concentration 270 nM, RXRa partner concentration 90 nM)
Method in brief: as §1

[4] = tested on: PPARg DBDmut IVT, anti-PPARg (DBD mutation: PPARg1 K132A/R137A, NR concentration 270 nM)
Method in brief: as §1

[5] = tested on: PPARg homodimer (NR concentration 180 nM)
Method in brief: as §1

[6] = tested on: PXR:RXRa (NR concentration 270 nM, RXRa partner concentration 90 nM)
Method in brief: as §1

[7] = tested on: PXR homodimer (NR concentration 270 nM)
Method in brief: as §1

[8] = tested on: RARa:RXR (NR concentration 270 nM, RXRa partner concentration 90 nM)
Method in brief: as §1

[9] = tested on: RARa homodimer (NR concentration 270 nM)
Method in brief: as §1

[10] = tested on: RARb:RXRa (NR concentration 270 nM, RXRa partner concentration 90 nM)
Method in brief: as §1

[11] = tested on: RARb homodimer (NR concentration 270 nM)
Method in brief: as §1

[12] = tested on: RARg:RXRa (NR concentration 270 nM, RXRa partner concentration 90 nM)
Method in brief: as §1

[13] = tested on: RARg homodimer (NR concentration 270 nM)
Method in brief: as §1

[14] = tested on: RXRa DBDmut IVT, anti-RXR (DBD mutation: RXRa K156A/R161A, NR concentration 90 nM)
Method in brief: as §1

[15] = tested on: RXRa homodimer (NR concentration 180 nM)
Method in brief: as §1

[16] = tested on: THRa:RXRa (NR concentration 90 nM, RXRa partner concentration 90 nM)
Method in brief: as §1

[17] = tested on: THRa homodimer (NR concentration 90 nM)
Method in brief: as §1

[18] = tested on: VDR:RXRa (NR concentration 270 nM, RXRa partner concentration 90 nM)
Method in brief: as §1

[19] = tested on: VDR homodimer (NR concentration 270 nM)
Method in brief: as §1

Sequence	PBM binding z-score [1]	PBM binding z-score [2]	PBM binding z-score [3]	PBM binding z-score [4]	PBM binding z-score [5]	PBM binding z-score [6]	PBM binding z-score [7]	PBM binding z-score [8]	PBM binding z-score [9]	PBM binding z-score [10]	PBM binding z-score [11]	PBM binding z-score [12]	PBM binding z-score [13]	PBM binding z-score [14]	PBM binding z-score [15]	PBM binding z-score [16]	PBM binding z-score [17]	PBM binding z-score [18]	PBM binding z-score [19]
CCGAGTAGGTTACGGGGCATTCAGGCAACGGTGA	3.97	4.11	-0.288	-0.815	0.551	0.0878	-0.35	0.636	-0.584	1.5	1.11	1.02	1.07	-0.416	1.16	0.851	-0.136	0.208	0.121
GCATATAGGTAATACAATGTGAAAGTCCGATTGT	4.03	2.5	1.42	1.13	0.581	0.112	0.544	0.557	0.819	0.0649	-0.3	0.415	0.478	0.58	0.305	0.425	-0.105	-0.0597	0.523
TCATATAGGTAATACAAGTGAAAGTCGGCATCTA	4.19	2.25	0.992	1.83	1.46	0.916	0.336	1.3	1.79	0.7	0.148	0.857	0.72	2.07	1.23	0.601	0.0151	1.24	0.435
CCGACTGGGCCAAGGTCATTGATCAGTCAAAGCA	2.08	2.75	-1.14	-0.87	2.42	3.48	0.921	3.76	0.257	3.26	3.28	3.72	3.11	1.4	3.09	3.46	2.09	3	3.33
TCTTATAGGTAAACAGGTGAAAGTCCGTAAGTTA	4.87	4.49	1.36	1.34	1.19	0.753	0.655	0.981	0.803	0.791	0.802	0.615	0.392	1.1	0.864	0.793	0.397	1.17	0.462
TCTATTAGTTGTAGGGCAACCGACGAGTCCGTTT	3.04	2.66	0.777	1.16	0.517	0.457	0.613	0.212	0.401	0.601	0.489	0.147	0.469	1.17	0.403	0.112	0.0984	0.713	1.13
CCTTACGGGTCACGAGGTTTTAGCACGACGAGCG	4.32	5.48	0.0926	0.246	2.12	3.85	-0.106	4.95	0.695	4.54	3.71	5.63	5.4	1.57	6.87	3.12	0.658	5.64	1.4
CAAACTAGGTCACAGAAGTCAAAGTCCGTGCGTA	8.28	9.03	4.57	2.37	2.34	2.34	0.405	3.34	0.949	4.35	3.41	4.45	5.16	2.03	3.63	3.3	1.26	3.91	1.16
TGTCACAGTTCAAAGGTAACGTAAGTATCCACAC	0.227	2.78	1.49	1.01	0.48	3.67	0.969	4.07	-0.272	2.88	1.81	3.57	2.54	2.93	4.82	2.74	-0.0814	3.28	2.33
CCTTACGGGTCACGAGGTTAAAGCACGACGAGCG	3.53	5.39	0.774	0.583	4.94	4.93	0.408	6.28	1.03	4.76	3.99	6.28	5.56	2.06	6.97	3.82	0.843	5.59	2.06
ACTAGCAGGCCAAGTGTCACTCAAGATTAGTCCG	1.36	1.14	-0.753	-0.466	-0.0608	-0.239	-0.525	0.0332	-0.483	0.887	0.681	0.433	0.865	0.117	0.215	0.0959	-0.248	-0.322	-0.143
TCTAGTTGGTCAAAGGTTACACACTCGAAATGCG	3.09	4.81	1.41	2.3	3.48	3.45	1.04	4.79	2.25	2.88	2.96	4.04	2.46	1.54	4.59	2.37	1.01	3.11	1.23
CCTCGGCGGACAGAAGGTCAGAGCTGTCCGCTTT	-0.348	-0.163	-2.18	-2.03	0.787	1.26	-0.667	1.57	-0.497	2.52	2.77	2.53	1.99	-0.44	1.64	1.05	-0.714	0.473	-0.703
CCGACTGGGGCAGAAAGGCTACCATACCATCCGG	0.897	0.918	-0.746	-1.37	-0.0679	-0.836	-0.377	-0.589	0.0496	0.362	0.243	-0.0591	-0.0697	-0.996	-0.122	-0.836	-0.539	-0.639	-0.212
ACTGGCAGGCCAAGGGTCACTCAAGATTAGTCCG	-0.446	2.2	-0.302	-0.62	1.74	2.97	-0.0528	3.8	-0.0207	3.4	3.66	4.14	3.64	-0.0715	3.95	2.71	0.159	2.69	1.11
